Results taken from PubChem BioAssay (Tox21).
Results filed as inconclusive are left out. Active and inactive are the calls of the source. Unless noted, the call rests on the fitted dose curve; in most records, active means well fitted curve in the direction sought with a large enough effect in the repeat runs; inconclusive means weak or mixed curves; inactive means no such curve, though single readings can be large; an effect the other way counts as inactive or inconclusive.

Legend:
[1] = biological target: Retinoic acid receptor RXR-alpha (Homo sapiens) (UniProt P19793); assay: qHTS assay to identify small molecule agonists of the RXR signaling pathway (AID 1159527; calls by dose curve; further: nearly all actives have a fitted effect of over 35% in size)
Sequence of Retinoic acid receptor RXR-alpha (Homo sapiens) (P19793 whole entry, looked up): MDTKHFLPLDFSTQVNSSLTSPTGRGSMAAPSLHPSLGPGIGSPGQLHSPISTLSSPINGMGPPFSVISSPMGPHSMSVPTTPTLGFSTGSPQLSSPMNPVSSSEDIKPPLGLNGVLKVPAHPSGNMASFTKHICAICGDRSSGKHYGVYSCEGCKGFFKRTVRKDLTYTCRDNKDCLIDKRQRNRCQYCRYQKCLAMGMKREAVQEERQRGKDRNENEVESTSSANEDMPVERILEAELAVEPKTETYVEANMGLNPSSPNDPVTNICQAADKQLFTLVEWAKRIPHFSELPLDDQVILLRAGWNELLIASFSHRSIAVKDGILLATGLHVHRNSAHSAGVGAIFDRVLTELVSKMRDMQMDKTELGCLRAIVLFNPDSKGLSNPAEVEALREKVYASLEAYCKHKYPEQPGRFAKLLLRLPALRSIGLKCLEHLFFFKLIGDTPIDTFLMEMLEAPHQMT
Summary of the method: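 Fluorescence ratio readout (460 vs 530 nm) from GeneBLAzer RXR-alpha HEK 293T cells after 16 hr compound treatment; cells seeded 5 hr beforehand in low-serum, charcoal-stripped medium.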

[2] = qHTS assay to identify small molecule agonists of the RXR signaling pathway - cell viability counter screen (AID 1159529);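 further: HEK 293T cells carrying an RXR-alpha UAS beta-lactamase reporter; nearly all actives have a fitted effect of over 50% in size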
Summary of the method: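 Viability read-out for the RXR-alpha agonist qHTS: luminescent CellTiter-Glo signal after 30 min at RT. HEK 293T bla reporter cells, 2% charcoal-stripped FBS, 16 hr compound incubation; tetraoctyl ammonium bromide as cytotoxic control.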

[3] = qHTS assay to identify small molecule antagonists of the retinoid acid receptor (RAR) signaling pathway - cell viability counter screen (AID 1159551); further: nearly all actives have a fitted effect of over 35% in size
Summary of the method: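 Measured by luminescent ATP detection, viability reflects C3RL4 cells treated 6 h at 37 C with test chemicals in the presence of 1 uM (final) retinol.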

[4] = qHTS assay to identify small molecule antagonists of the retinoic acid receptor (RAR) signaling pathway (AID 1159552; further: nearly all actives have a fitted effect of over 50% in size)
Summary of the method: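 Using a RARE-driven luciferase construct in C3RL4 cells, retinol at 1 uM final provided the agonist stimulus while compounds were co-applied. After 6 hours at 37 C, luminescence was recorded to flag inhibitors of retinol signaling.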

[5] = qHTS assay to identify small molecule agonists of the retinoic acid receptor (RAR) signaling pathway (AID 1159553); conditions: C3RL4 RARE luciferase reporter, agonist, 6 h; activation: at 73.3 µM (top of the series)
Summary of the method: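 6 hr compound exposure (DMSO vehicle) of overnight-plated C3RL4 RARE-luc cells at 37 C; luminescence quantified after 30 min RT with luciferase reagent.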

[6] = qHTS assay to identify small molecule antagonists of the estrogen related receptor (ERR) signaling pathway from Tox21 library - cell viability counter screen (AID 1224834); further: nearly all actives have a fitted effect of over 30% in size
Summary of the method: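 Seeded ERR cells were rested 6 h at 37 C/5% CO2 before compounds, positive and negative controls or DMSO were added. Incubation continued for 17.5 h, and viability was then quantified by CellTiter-Fluor fluorescence.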

[7] = biological target: Luciferin 4-monooxygenase (Photinus pyralis) (UniProt P08659); assay: qHTS assay to identify small molecule inhibitors of firefly luciferase (AID 1224835); further: nearly all actives have a fitted effect of over 25% in size; further: potency means the concentration at half of the fitted maximal effect
Sequence of Luciferin 4-monooxygenase (Photinus pyralis) (P08659 whole entry, looked up): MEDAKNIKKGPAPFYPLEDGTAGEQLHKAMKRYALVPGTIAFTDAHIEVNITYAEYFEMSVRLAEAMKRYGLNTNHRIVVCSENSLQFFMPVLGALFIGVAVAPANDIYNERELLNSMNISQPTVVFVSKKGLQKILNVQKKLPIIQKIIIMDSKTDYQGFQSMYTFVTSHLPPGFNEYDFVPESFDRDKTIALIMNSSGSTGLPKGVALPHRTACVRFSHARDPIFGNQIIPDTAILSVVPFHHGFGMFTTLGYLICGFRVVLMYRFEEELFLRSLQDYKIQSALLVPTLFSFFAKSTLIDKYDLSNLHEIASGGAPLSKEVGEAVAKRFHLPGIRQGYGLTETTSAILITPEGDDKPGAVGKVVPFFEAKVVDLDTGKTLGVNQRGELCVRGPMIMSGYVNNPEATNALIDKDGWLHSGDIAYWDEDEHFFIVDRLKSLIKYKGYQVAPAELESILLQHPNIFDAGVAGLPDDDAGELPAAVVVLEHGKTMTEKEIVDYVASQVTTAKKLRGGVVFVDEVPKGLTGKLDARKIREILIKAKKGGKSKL
Summary of the method: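 Inhibition of purified Photinus luciferase is measured by luminescence. Substrate levels (D-luciferin, ATP) sit at their KM values. Each compound is tested in a concentration series.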

[8] = qHTS assay to identify small molecule agonists of the constitutive androstane receptor (CAR) signaling pathway - cell viability counter screen (AID 1224836); further: nearly all actives have a fitted effect of over 45% in size
Summary of the method: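 Multiplexed viability check: HepG2-CYP2B6-hCAR cells, 15-point compound dosing, 0.75 uM PK11195 final, 23 h at 37 C, CellTiter-Fluor fluorescence.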

[9] = qHTS assay to identify small molecule antagonists of the constitutive androstane receptor (CAR) signaling pathway - cell viability counter screen (AID 1224837); further: nearly all actives have a fitted effect of over 45% in size
Summary of the method: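 To flag cytotoxic false antagonists, HepG2 hCAR/CYP2B6-2.2kb cells were treated 23 hr with 15-concentration compound series and 50 nM CITCO at 37 C/5% CO2; CellTiter-Fluor fluorescence was the measured end point.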
On the % scale 0 is the no-effect control and ±100 the full control effect.

Cc1cc(C)cc([N+](=O)[O-])c1
inactive: Potency [1] | outcome [2] | outcome [3] | Potency [4] | Potency [5] | Potency [6] | Potency [7] | outcome [8] | Potency [9]

CCC(C)(C)C1CCC(=O)CC1
inactive: Potency [1] | outcome [2] | outcome [3] | Potency [4] | Potency [5] | Potency [6] | Potency [7] | outcome [8] | Potency [9]

CCOC(=O)OCC/C(SC(=O)OCC)=C(\C)N(C=O)Cc1cnc(C)nc1N
inactive: Potency [1] | outcome [2] | outcome [3] | Potency [4] | Potency [5] | Potency [6] | Potency [7] | outcome [8] | Potency [9]

Cc1nc(C)nc(N2C[C@@H](C)N(c3ccnc([C@@H](C)O)n3)[C@@H](C)C2)n1
inactive: Potency [1] | outcome [2] | outcome [3] | Potency [4] | Potency [5] | Potency [6] | Potency [7] | outcome [8] | Potency [9]

C[N+](C)(C)CC(O)CCl (stereo not given)
inactive: Potency [1] | outcome [2] | outcome [3] | Potency [4] | Potency [5] | Potency [6] | Potency [7] | outcome [8] | Potency [9]

O=C1OC(=O)c2cc(Oc3ccc4c(c3)C(=O)OC4=O)ccc21
inactive: Potency [1] | outcome [2] | outcome [3] | Potency [4] | Potency [5] | Potency [6] | Potency [7] | outcome [8] | Potency [9]

Nc1ccc(C(=O)OCC(O)CO)cc1 (stereo not given)
inactive: Potency [1] | outcome [2] | outcome [3] | Potency [4] | Potency [5] | Potency [6] | Potency [7] | outcome [8] | Potency [9]

c1ccc(CNc2ncnc3nc[nH]c23)cc1
inactive: Potency [1] | outcome [2] | outcome [3] | Potency [4] | Potency [5] | Potency [6] | Potency [7]

CCNC(=O)NCCCOc1cccc(CN2CCCCC2)c1
inactive: Potency [1] | outcome [2] | outcome [3] | Potency [4] | Potency [5] | Potency [6] | Potency [7] | outcome [8] | Potency [9]

CC(C)c1ccccc1O
inactive: Potency [1] | outcome [2] | outcome [3] | Potency [4] | Potency [5] | Potency [6] | Potency [7] | outcome [8] | Potency [9]

CNC(=O)C(c1ccccc1)c1ccccc1
inactive: Potency [1] | outcome [2] | outcome [3] | Potency [4] | Potency [5] | Potency [6] | Potency [7] | outcome [8] | Potency [9]

CC(C)CCCC(C)CC=O (stereo not given)
inactive: Potency [1] | outcome [2] | outcome [3] | Potency [4] | Potency [5] | Potency [6] | Potency [7] | outcome [8] | Potency [9]

Nc1nc(=O)n([C@@H]2O[C@H](CO)[C@@H](O)[C@@H]2F)cc1I
inactive: Potency [1] | outcome [2] | outcome [3] | Potency [4] | Potency [5] | Potency [6] | Potency [7] | outcome [8] | Potency [9]

CCCCC/C=C/CC(=O)OC
inactive: Potency [1] | outcome [2] | outcome [3] | Potency [4] | Potency [5] | Potency [6] | Potency [7] | outcome [8] | Potency [9]

O=C(c1ccc2c(c1)C(=O)OC2=O)c1ccc2c(c1)C(=O)OC2=O
inactive: Potency [1] | outcome [2] | outcome [3] | Potency [4] | Potency [5] | Potency [6] | Potency [7] | outcome [8] | Potency [9]

CCCCC(CC)C(=O)OC(C)C (stereo not given)
inactive: Potency [1] | outcome [2] | outcome [3] | Potency [4] | Potency [5] | Potency [6] | Potency [7] | outcome [8] | Potency [9]

Nc1ccc(S(=O)(=O)Nc2ccccn2)cc1
inactive: Potency [1] | outcome [2] | outcome [3] | Potency [4] | Potency [5] | Potency [6] | Potency [7] | outcome [8] | Potency [9]

CC(C)C(=O)c1ccccc1
inactive: Potency [1] | outcome [2] | outcome [3] | Potency [4] | Potency [5] | Potency [6] | Potency [7] | outcome [8] | Potency [9]

Cc1ccccc1N1CCN(CCc2nnc3n2CCCC3)CC1
inactive: Potency [1] | outcome [2] | outcome [3] | Potency [4] | Potency [5] | Potency [6] | Potency [7] | outcome [8] | Potency [9]

F[Si-2](F)(F)(F)(F)F
inactive: Potency [1] | outcome [2] | outcome [3] | Potency [4] | Potency [5] | Potency [6] | Potency [7] | outcome [8] | Potency [9]

NC(=O)C1(N2CCCCC2)CCN(CCCC(=O)c2ccc(F)cc2)CC1
inactive: Potency [1] | outcome [2] | outcome [3] | Potency [4] | Potency [5] | Potency [6] | Potency [7] | outcome [8] | Potency [9]

C/C=C(\C)C(=O)OCC/C=C\CC
inactive: Potency [1] | outcome [2] | outcome [3] | Potency [4] | Potency [5] | Potency [6] | outcome [8] | Potency [9]
active: Potency [7] 35.6 µM

C=CCCCCCCCCCCC
inactive: activation [1] 6.32% [at 6.98 µM] | activity change, negative = cytotoxicity [2] 0.762% [at 6.97 µM] | activity change, negative = cytotoxicity [3] 5.5% [at 8.39 µM] | activity, negative = inhibition [4] 18.9% [at 8.39 µM] | activation [5] 0.0107% [at 8.36 µM] | viability change, negative = cytotoxic [6] 0.22% [at 8.39 µM] | activity change, negative = inhibition [7] 6.44% [at 10.5 µM] | viability change, negative = cytotoxic [8] -0.862% [at 8.39 µM] | activity change, negative = cytotoxicity [9] 6.96% [at 8.39 µM]
